Source: PubChem
KCNQ2 inh: rat KCNQ2 potassium channel inhibitors, primary screen, cell-based, CHO-K1, FluxOR thallium flux, B-score | AID 2156, 2009 | B-score at 10 µM | 20 min; hits give low values | 1.1% of 310,000 active | Potassium voltage-gated channel subfamily KQT member 2 (Rattus norvegicus), O88943;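 active = fluorescence ratio B-score at most minus 3 library SDs, with starting brightness B-score within 2 library SDs, cut at about -5.5 in these data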
KCNQ2 enhance: potentiators of rat KCNQ2 potassium channel | Potassium voltage-gated channel subfamily KQT member 2 (Rattus norvegicus), O88943 | B-score at 10 µM | CHO-K1 KCNQ2, FluxOR thallium flux fluorescence; hits give high values | 0.54% of 310,000 active;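 active = fluorescence ratio B-score at least 3 SD of library B-scores, with initial fluorescence B-score within 3 of them, cut at about 5.3 in these data; same plate scores as AID 2156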;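 also: B-score of peak minus minimum over baseline fluorescence ratio after K+ and Tl+ stimulus; positive B-score means potentiation of KCNQ2 with more thallium influx and brighter signal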
Kir21 conf inh: mouse Kir2.1 channel blockers, retest, confirmation, cell-based, FluxOR thallium flux, duplicate; 41% of 2,300 active; Tl flux remaining, % of negative control (hits give low values), % at 10 µM; Kir2.1-expressing cells, FluxOR thallium flux fluorescence; hits give low values; shares compounds with KCNQ2 enhance;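 active = Primary-screen hit whose thallium flux fell at least 3 control SD below untreated wells in both duplicates, with normal baseline fluorescence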
HEK293 Tl flux: counter-screen for Kir2.1 inhibitors: effect in parental HEK293 cells; FluxOR signal as % of negative control (100 = no effect), % at 10 µM; FluxOR thallium flux fluorescence; 0% = unstimulated blank wells; shares compounds with KCNQ2 enhance; 19% of 2,300 active; AID 2105;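 active = dye signal at least 3 control SD above or below untreated wells in both duplicates, raw fluorescence within 3, either direction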;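 also: percent is based on the flux ratio of peak minus minimum fluorescence over baseline F0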
CHO-K1 Tl ctr: nonspecific thallium flux increase in parental CHO-K1, confirmation, counter-screen for KCNQ2 potentiator project, cell-based, FluxOR thallium flux, duplicate | shares compounds with KCNQ2 enhance | parental CHO-K1 cells, FluxOR thallium flux fluorescence; zero = vehicle mean+3SD, 100% = vehicle-minus-blank window | activity increase over 3SD of controls, % at 10 µM | 43% of 1,200 active | AID 2282, 2010;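 active = signal rise of at least 3 SD above the untreated control mean, in both duplicate wells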;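 also: counter screen of KCNQ2 potentiator hits so any rise reflects channel-independent effects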
KCNQ1 sel pot: human KCNQ1 channel potentiation off-target, confirmation, selectivity assay for KCNQ2 potentiator project, cell-based, CHO, FluxOR thallium flux; shares compounds with KCNQ2 enhance; CHO KCNQ1 stable, FluxOR thallium flux fluorescence; beyond 3SD, as % of vehicle-control signal; activation over 3SD threshold, % at 10 µM; 28% of 1,200 active; AID 2283, 2010;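 active = fluorescence ratio rise of at least 3 SD of vehicle wells above their mean, in both replicate wells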
KCNQ2 pot conf: rat KCNQ2 channel potentiators, confirmation, cell-based, CHO, FluxOR thallium flux, duplicate; potentiation, less the hit threshold, % at 10 µM; AID 2287, 2010; CHO-KCNQ2 cells, FluxOR thallium flux fluorescence; shares compounds with KCNQ2 enhance; 68% of 1,200 active;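 active = fluorescence ratio rising 3 SD or more over the vehicle control mean in both replicates, plus primary screen hit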;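 also: peak minus minimum thallium fluorescence divided by baseline after K/Tl stimulus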
Kir21 spec: mouse Kir2.1 channel activation off-target, confirmation, selectivity assay for KCNQ2 potentiator project, cell-based, HEK293, FluxOR thallium flux; AID 2345, 2010; HEK293 Kir2.1, FluxOR thallium flux fluorescence; 2% of 1,200 active; activity over 3SD threshold, % at 10 µM; shares compounds with KCNQ2 enhance;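 active = fluorescence ratio rise of at least 3 SD above the vehicle-control mean, seen in both replicates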
KCNQ2 W236L MoA: potentiators of retigabine-insensitive KCNQ2 W236L, mechanism study for KCNQ2 potentiator project, cell-based, rat KCNQ2 W236L, CHO, automated patch clamp; shares compounds with KCNQ2 enhance; automated patch clamp current; current increase over 3SD of negative controls (%), hits give high values, % at 25 µM; 10% of 940 active; AID 2558, 2010;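 active = current increase at least 3 SD of the untreated controls above them in both duplicate recordings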
Each line names hits and unclear results; the compound was inactive in the other large screens (follow-up assays come after a bar, where shown). In the library only some 1.6% were active in any assay of this set; here they are far more common.

CC(=O)NNc1nc(-c2ccccc2)c2cc(Br)ccc2n1	none (no result: KCNQ2 enhance)
Cc1cccc(NC(=S)NC(=O)c2cc(-c3ccccc3)nc3ccccc23)c1	none
CCCCC(OC(=O)c1ccco1)C(=O)NCc1ccc(C)cc1 (stereo not given)	none
COc1cccc(/C=N/n2c(-c3cc(C)[nH]n3)n[nH]c2=S)c1OC	none (no result: KCNQ2 enhance)
C=CCNc1nc(NCc2ccccc2)c(C#N)c2c1CN(C)CC2	none (no result: KCNQ2 enhance) | Kir21 conf inh 42.0% | HEK293 Tl flux inactive
COCCn1c(SCc2cccc([N+](=O)[O-])c2)nc2ccccc2c1=O	none (no result: KCNQ2 enhance)
O=C(NC1CCCCC1)C(c1ccc(O)cc1)N(C(=O)c1cnccn1)c1cccc(F)c1 (stereo not given)	none (no result: KCNQ2 enhance)
CS(=O)(=O)c1ccc2nc(NC(=O)c3ccc(S(=O)(=O)NCC4CCCO4)cc3)sc2c1 (stereo not given)	none
O=C(c1ccncc1)N1N=C(C2CC2)CC1(O)C(F)(F)F (stereo not given)	KCNQ2 enhance 6.54 | Kir21 conf inh inactive | HEK293 Tl flux inactive | CHO-K1 Tl ctr 56.2 | KCNQ1 sel pot inactive | KCNQ2 pot conf inactive | Kir21 spec inactive
Cc1ccc(S(=O)(=O)N(Cc2c(F)cccc2Cl)C(=O)N2CCN(C)CC2)cc1	none (no result: KCNQ2 enhance)
Cc1ccc(C)c(/C=C/C(=O)c2ccccc(=O)c2O)c1	KCNQ2 enhance 18 | Kir21 conf inh inactive | HEK293 Tl flux 144% | CHO-K1 Tl ctr 33 | KCNQ1 sel pot 36 | KCNQ2 pot conf inactive | Kir21 spec inactive | KCNQ2 W236L MoA inactive
O=C(CNC(=O)c1nc[nH]c1C(=O)N1CCNCC1)OCc1ccccc1	none
CC(C)(C)OC(=O)N1CCN(c2ccc(NC(=O)c3ccco3)cc2)CC1	none
O=C(NCCc1ccccc1)C1CCCN(C(=O)Nc2ccc(F)cc2)C1 (stereo not given)	none (no result: KCNQ2 enhance)
CCCCN(Cc1ccco1)S(=O)(=O)c1csc(C(N)=O)c1	none (no result: KCNQ2 enhance) | Kir21 conf inh 48.0% | HEK293 Tl flux inactive
Cc1ccc(S(=O)(=O)CCCS(=O)(=O)c2ccc(C)cc2)cc1	none (no result: KCNQ2 enhance) | Kir21 conf inh 67% | HEK293 Tl flux inactive
CCCn1c2ccccc2c2cnn(CC(=O)N3CCN(C4CCCCC4)CC3)c(=O)c21	KCNQ2 enhance 9 | Kir21 conf inh inactive | HEK293 Tl flux inactive | CHO-K1 Tl ctr inactive | KCNQ1 sel pot 35 | KCNQ2 pot conf 20 | Kir21 spec inactive | KCNQ2 W236L MoA inactive
Cc1ccc(NC(=O)c2ccc(C(=O)c3ccccc3)cc2)nc1	none
N#Cc1c(N2CCOCC2)nc(N2CCCCC2)c2c1CCN(C1CCCCC1)C2	KCNQ2 enhance 11 | Kir21 conf inh inactive | HEK293 Tl flux inactive | CHO-K1 Tl ctr inactive | KCNQ1 sel pot 10 | KCNQ2 pot conf 16 | Kir21 spec inactive | KCNQ2 W236L MoA inactive
CSc1ccc(CNCC(O)c2ccccc2)cc1 (stereo not given)	none (no result: KCNQ2 enhance) | Kir21 conf inh 59.0% | HEK293 Tl flux inactive
O=C(O)c1ccc(S(=O)(=O)c2ccc3c(c2)C(=O)N(c2ccc(O)cc2)C3=O)cc1	none
c1ccc(CCCNc2ncnc3nc[nH]c23)cc1	none | Kir21 conf inh inactive | HEK293 Tl flux inactive
CCCCN(C)C(=O)Cn1c(=O)oc2cc(S(=O)(=O)N3CC(C)CC(C)C3)ccc21 (stereo not given)	none
O=C(CNc1cccc(S(=O)(=O)N2CCCC2)c1)Nc1ccc(F)c(F)c1	none
OCc1c[nH]c(=S)n1CCOc1cccc(C(F)(F)F)c1	none (no result: KCNQ2 enhance)
O=C(CSc1nnc(COc2ccc(Cl)cc2)o1)N1CCCC1	none
COc1ccc(/C=C2/SC(=O)NC2=O)cc1	none (no result: KCNQ2 enhance)
C=CCS/C(N)=N\N=C\c1cc(Br)cc([N+](=O)[O-])c1O	none
OC(COc1ccc2cc(Br)ccc2c1)CN1CCN(c2ccccn2)CC1 (stereo not given)	KCNQ2 enhance 7.4 | Kir21 conf inh inactive | HEK293 Tl flux inactive | CHO-K1 Tl ctr inactive | KCNQ1 sel pot 14 | KCNQ2 pot conf inactive | Kir21 spec inactive
CN(C)c1ccc(Cl)cc1N	none
C/C(=N\NC(=O)COc1ccccc1-c1ccccc1)c1ccccn1	none (no result: KCNQ2 enhance)
COC(=O)C1=C(C)N(Cc2ccccc2)C(=NCCc2cccnc2)N[C@H]1c1ccccc1	none | Kir21 conf inh inactive | HEK293 Tl flux inactive
O=C(CC1CC2CCC1C2)NCCc1ccc(Cl)cc1 (stereo not given)	KCNQ2 enhance 5.92 | CHO-K1 Tl ctr inactive | KCNQ1 sel pot inactive | KCNQ2 pot conf 0.8 | Kir21 spec inactive | KCNQ2 W236L MoA inactive
CCN(CC)S(=O)(=O)c1cccc(-c2nnc(-c3ccc(C)cc3)o2)c1	none (no result: KCNQ2 enhance)
Cc1ccsc1/C=C1/SC(N2CCOCC2)=NC1=O	none
COc1ccc2oc(=N)c(C(=O)Nc3ccc(C)cc3)cc2c1	none (no result: KCNQ2 enhance)
O=C(Nc1ccccc1)C(Cl)C(=O)c1ccccc1 (stereo not given)	none (no result: KCNQ2 enhance) | Kir21 conf inh 66.5% | HEK293 Tl flux 70.0%
Cc1ccc(C(=O)Nc2ccccc2C(=O)N2CCCC(C)C2)cc1 (stereo not given)	none
COc1ccccc1CNC(=O)c1ccccc1OCc1ccc(F)cc1	none (no result: KCNQ2 enhance)
Cc1sc2nc(C(C)C)nc(SCC(=O)NCc3ccco3)c2c1C	none | Kir21 conf inh inactive | HEK293 Tl flux 218%
CC1(C)CC(=O)C(C(c2ccc(F)cc2)C2C(=O)CC(C)(C)CC2=O)C(=O)C1	none (no result: KCNQ2 enhance)
CSc1ccc(/C=N/NC(=O)c2cccs2)cc1	KCNQ2 enhance 14 | Kir21 conf inh inactive | HEK293 Tl flux inactive | CHO-K1 Tl ctr 11 | KCNQ1 sel pot inactive | KCNQ2 pot conf inactive | Kir21 spec inactive
COc1ccc(C2=NOC(Cn3c(Cc4ccc(Cl)cc4)nc4c3c(=O)n(C)c(=O)n4C)C2)cc1 (stereo not given)	KCNQ2 enhance 5.4 | Kir21 conf inh inactive | HEK293 Tl flux inactive | CHO-K1 Tl ctr 6.7 | KCNQ1 sel pot inactive | KCNQ2 pot conf inactive | Kir21 spec inactive
COc1cccc(NC(=O)c2sc3nc(N4CCOCC4)c4c(c3c2N)CCCC4)c1	none
COC(=O)C1=C(C(=O)OC)C2C(C)=CC(C)=CN2C(C(=O)OC)=C1C(=O)OC (stereo not given)	none (no result: KCNQ2 enhance)
